# Laboratory results as given in PubChem BioAssay (Tox21).
# Results filed as inconclusive are left out. Entries that show only a call come without a potency. Values without a mark were called inactive. Calls of active or inactive are those of the source. Calls follow the shape of the dose curve; as a rule, active = well fitted curve in the direction sought with a large enough effect in the repeat runs; inconclusive = weak or mixed curves; inactive = no such curve, though single readings can be large; an effect the other way counts as inactive or inconclusive.
# Legend:
# [1] = biological target: Cytochrome P450 1A2 (Homo sapiens) (UniProt P05177); experiment: Cytochrome P450 Family 1 Subfamily A Member 2 (CYP1A2) small molecule antagonists: luciferase reporter qHTS assay (AID 1671199); settings: P450-Glo CYP1A2 enzyme, luciferin luminescence, 1 h; series mostly up to 53 µM
# Outline: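 CYP1A2 turnover of a luminogenic substrate was quantified after 1 h with NADPH regeneration at room temperature. Furafylline served as positive control.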
# [2] = biological target: Voltage-gated inwardly rectifying potassium channel KCNH2 (Homo sapiens) (UniProt Q12809); experiment: Human Ether-a-go-go-Related Gene (hERG) channel small molecule antagonists: fluorescence cell-based qHTS assay (AID 1671200); settings: hERG-U2OS cells, FluxOR thallium flux fluorescence; series mostly up to 76.8 µM
# Outline: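 Thallium flux as potassium surrogate: FluxOR II dye loaded 1 h at room temperature into hERG-expressing U2OS cells, then stimulus buffer added after 10 min. Kinetic 480 nm excitation/540 nm emission read, 2 min.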
# [3] = biological target: Cytochrome P450 3A4 (Homo sapiens) (UniProt P08684); experiment: Cytochrome P450 Family 3 Subfamily A Member 4 (CYP3A4) small molecule antagonists: luciferase reporter qHTS assay (AID 1671201); settings: P450-Glo CYP3A4 enzyme, luciferin luminescence, 1 h; series mostly up to 115 µM
# Outline: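 Recombinant human CYP3A4 converts a proluciferin substrate to luciferin over 1 h at room temperature after NADPH regeneration solution is added (compound preincubated 10 min); detection reagent stops reaction, luminescence read 20 min later as relative units.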
# Also: nearly all actives have a fitted effect of over 50% in size.
# Potency is read from the fitted curve at half-maximal effect.
# Chain of Cytochrome P450 1A2 (Homo sapiens) (P05177 whole entry, looked up): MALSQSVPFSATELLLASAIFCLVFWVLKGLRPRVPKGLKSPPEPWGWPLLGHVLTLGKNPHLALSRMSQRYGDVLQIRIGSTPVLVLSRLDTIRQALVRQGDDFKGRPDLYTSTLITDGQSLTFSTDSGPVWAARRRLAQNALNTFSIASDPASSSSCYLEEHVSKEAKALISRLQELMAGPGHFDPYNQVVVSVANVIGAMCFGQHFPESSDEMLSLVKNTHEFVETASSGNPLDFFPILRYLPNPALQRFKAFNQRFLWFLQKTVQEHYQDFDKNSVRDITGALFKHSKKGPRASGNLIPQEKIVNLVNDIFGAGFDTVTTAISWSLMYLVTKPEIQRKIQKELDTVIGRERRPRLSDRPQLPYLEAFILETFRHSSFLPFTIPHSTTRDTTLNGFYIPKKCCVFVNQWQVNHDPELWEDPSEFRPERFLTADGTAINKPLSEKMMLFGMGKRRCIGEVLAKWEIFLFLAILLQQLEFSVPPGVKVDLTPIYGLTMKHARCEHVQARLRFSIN
# Chain of Voltage-gated inwardly rectifying potassium channel KCNH2 (Homo sapiens) (Q12809 whole entry, looked up): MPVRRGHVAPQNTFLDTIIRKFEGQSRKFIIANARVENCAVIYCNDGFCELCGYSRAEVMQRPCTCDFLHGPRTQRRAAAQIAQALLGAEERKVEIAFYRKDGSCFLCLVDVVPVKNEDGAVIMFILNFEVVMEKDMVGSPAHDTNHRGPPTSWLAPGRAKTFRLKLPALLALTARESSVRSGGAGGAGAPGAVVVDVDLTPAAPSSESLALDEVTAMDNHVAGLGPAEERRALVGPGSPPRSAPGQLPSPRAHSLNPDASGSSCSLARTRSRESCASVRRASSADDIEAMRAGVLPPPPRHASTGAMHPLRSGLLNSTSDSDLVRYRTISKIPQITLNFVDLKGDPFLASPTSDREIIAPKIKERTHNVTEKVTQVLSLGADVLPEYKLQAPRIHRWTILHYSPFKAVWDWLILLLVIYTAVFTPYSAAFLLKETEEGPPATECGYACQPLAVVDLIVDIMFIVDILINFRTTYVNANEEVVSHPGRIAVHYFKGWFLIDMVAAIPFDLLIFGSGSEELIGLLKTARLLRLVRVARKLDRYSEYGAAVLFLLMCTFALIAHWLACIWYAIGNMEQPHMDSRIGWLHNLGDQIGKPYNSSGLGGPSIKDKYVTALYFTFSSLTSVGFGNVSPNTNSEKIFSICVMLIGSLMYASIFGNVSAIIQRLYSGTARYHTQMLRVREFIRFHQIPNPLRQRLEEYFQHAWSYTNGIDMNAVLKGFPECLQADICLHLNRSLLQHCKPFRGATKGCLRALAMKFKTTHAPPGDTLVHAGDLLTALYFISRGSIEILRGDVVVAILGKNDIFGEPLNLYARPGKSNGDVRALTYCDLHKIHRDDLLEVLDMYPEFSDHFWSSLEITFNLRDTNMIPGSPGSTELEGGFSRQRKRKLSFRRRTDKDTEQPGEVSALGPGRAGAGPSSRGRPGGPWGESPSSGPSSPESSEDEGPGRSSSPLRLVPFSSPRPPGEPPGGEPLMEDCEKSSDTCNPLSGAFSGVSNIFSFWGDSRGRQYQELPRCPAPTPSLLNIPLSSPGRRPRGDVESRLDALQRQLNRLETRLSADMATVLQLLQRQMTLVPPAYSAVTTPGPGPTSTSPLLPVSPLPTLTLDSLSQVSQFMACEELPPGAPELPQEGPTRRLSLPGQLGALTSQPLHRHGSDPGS
# Chain of Cytochrome P450 3A4 (Homo sapiens) (P08684 whole entry, looked up): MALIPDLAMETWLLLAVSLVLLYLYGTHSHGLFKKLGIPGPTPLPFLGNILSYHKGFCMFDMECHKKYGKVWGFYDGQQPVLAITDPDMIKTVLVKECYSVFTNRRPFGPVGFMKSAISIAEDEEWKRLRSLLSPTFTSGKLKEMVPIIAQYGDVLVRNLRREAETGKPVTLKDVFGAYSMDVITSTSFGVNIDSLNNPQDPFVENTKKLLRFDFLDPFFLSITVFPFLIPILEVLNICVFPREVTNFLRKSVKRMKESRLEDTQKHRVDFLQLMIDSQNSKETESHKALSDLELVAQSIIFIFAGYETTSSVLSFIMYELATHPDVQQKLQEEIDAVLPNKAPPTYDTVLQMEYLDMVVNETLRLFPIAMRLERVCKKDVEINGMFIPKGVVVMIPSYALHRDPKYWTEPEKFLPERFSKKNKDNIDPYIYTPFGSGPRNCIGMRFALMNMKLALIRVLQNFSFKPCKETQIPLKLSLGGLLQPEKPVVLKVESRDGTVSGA
compound,measurement,setting,value
CCCC(=O)Nc1ccc(O)c(C(C)=O)c1,Potency,[1],9.77 µM (active)
same,Potency,[2],inactive
same,Potency,[3],inactive
C#Cc1cccc(Nc2ncnc3cc(OCCOC)c(OCCOC)cc23)c1,Potency,[1],inactive
same,Potency,[2],inactive
CC(=O)c1cccc([N+](=O)[O-])c1,Potency,[1],35.5 µM (active)
same,Potency,[2],inactive
C[C@@H]1C[C@H]2[C@@H]3CCC4=CC(=O)C=C[C@]4(C)[C@@]3(F)[C@@H](O)C[C@]2(C)[C@@]1(O)C(=O)COC(=O)c1ccncc1,Potency,[1],inactive
same,Potency,[2],inactive
CCCCC(CC)COC(=O)COc1ccc(Cl)cc1Cl (stereo not given),Potency,[1],25.6 µM (active)
same,Potency,[2],inactive
CC(C)Nc1ccc(NC(C)C)c2c1C(=O)c1ccccc1C2=O,Potency,[1],2.34 µM (active)
same,Potency,[2],inactive
same,Potency,[3],3.3 µM (active)
O=C(O)c1ccccc1Cl,Potency,[1],inactive
same,Potency,[2],inactive
CCCCCC[C@@H](O)C/C=C\CCCCCCCC(=O)OC,Potency,[1],35.7 µM (active)
same,Potency,[2],inactive
same,Potency,[3],inactive
CC(C)C[C@H]1C(=O)N2CCC[C@H]2[C@]2(O)O[C@](NC(=O)[C@@H]3C=C4c5cccc6[nH]c(Br)c(c56)C[C@H]4N(C)C3)(C(C)C)C(=O)N12,Potency,[1],inactive
same,Potency,[2],inactive
O=C(Nc1ccc(S(=O)(=O)N2CCOCC2)cc1)c1cc(Cl)ccc1NS(=O)(=O)c1ccc(Cl)s1,Potency,[1],inactive
same,Potency,[2],inactive
O=C(O)c1ccc(-n2nc(-c3ccccc3O)nc2-c2ccccc2O)cc1,Potency,[1],inactive
same,Potency,[2],inactive
NCC(=O)CCC(=O)O,Potency,[1],inactive
same,Potency,[2],inactive
same,Potency,[3],inactive
CCOC(=O)C(O)c1ccccc1 (stereo not given),Potency,[1],inactive
same,Potency,[2],inactive
same,Potency,[3],inactive
CC[N+](C)(CC)CCOC(=O)C(O)(c1ccccc1)C1CCCCC1 (stereo not given),Potency,[1],inactive
same,Potency,[2],inactive
C/C=C(/C(=C/C)c1ccc(OC(C)=O)cc1)c1ccc(OC(C)=O)cc1,Potency,[1],inactive
same,Potency,[2],inactive
same,Potency,[3],inactive
CN(C)CCN(Cc1ccsc1)c1ccccn1,Potency,[1],inactive
same,Potency,[2],inactive
CC(=O)OC[C@H]1O[C@@H](n2ncc(=O)[nH]c2=O)[C@H](OC(C)=O)[C@@H]1OC(C)=O,Potency,[1],inactive
same,Potency,[2],inactive
CCOC(=O)C1=C[C@]2(CC)CCCN3CCc4c(n1c1ccccc41)[C@@H]32,Potency,[1],inactive
same,Potency,[2],0.151 µM (active)
CCC(=O)O[C@]1(C(=O)CCl)[C@@H](C)C[C@H]2[C@@H]3CCC4=CC(=O)C=C[C@]4(C)[C@@]3(F)[C@@H](O)C[C@@]21C,Potency,[1],inactive
same,Potency,[2],inactive
C/C=C/C=C/CO,Potency,[1],inactive
same,Potency,[2],inactive
same,Potency,[3],63.3 µM (active)
CCC(CC)Nc1ccc(C)c(C)c1,Potency,[1],5.64 µM (active)
same,Potency,[2],inactive
same,Potency,[3],inactive
OCc1cc(C(O)CNCCCCCCOCCCCc2ccccc2)ccc1O (stereo not given),Potency,[1],inactive
same,Potency,[2],2.68 µM (active)
CC(CSC(=O)c1ccccc1)C(=O)N1C[C@@H](Sc2ccccc2)C[C@H]1C(=O)O (stereo not given in full),Potency,[1],inactive
same,"activity change, negative = inhibition",[2],3.26% [at 15.8 µM]
same,"activity change, negative = inhibition",[3],15.7% [at 23.6 µM]
OC(CN1CCC(Cc2ccc(F)cc2)CC1)c1ccc(Cl)cc1 (stereo not given),Potency,[1],inactive
same,Potency,[2],0.0849 µM (active)
same,Potency,[3],inactive
C[N+]1(CC2COC(c3ccccc3)(C3CCCCC3)O2)CCCCC1 (stereo not given),Potency,[1],inactive
same,Potency,[2],15.1 µM (active)
Cc1ccc(C(C)OC(=O)C2(C)CCC(C(=O)O)C2(C)C)cc1 (stereo not given),Potency,[1],inactive
same,Potency,[2],inactive
same,Potency,[3],inactive
Cc1oc2c(NC(=O)c3c(Cl)cccc3Cl)cccc2c1C(C)(C)O,Potency,[1],31.7 µM (active)
same,Potency,[2],inactive
same,Potency,[3],28.3 µM (active)
C=CCOc1ccccc1OCC(O)CNC(C)C (stereo not given),Potency,[1],10.2 µM (active)
same,Potency,[2],inactive
same,Potency,[3],inactive
Nc1cccc([N+](=O)[O-])c1,Potency,[1],39.1 µM (active)
same,Potency,[2],inactive
same,Potency,[3],inactive
COc1cc(C(=O)OCCCN2CCCN(CCCOC(=O)c3cc(OC)c(OC)c(OC)c3)CC2)cc(OC)c1OC,Potency,[1],inactive
same,Potency,[2],6.01 µM (active)
c1ccc(C(O[C@H]2CCCN(CCc3ccc4c(c3)OCO4)C2)c2ccccc2)cc1,Potency,[1],30.9 µM (active)
same,Potency,[2],0.535 µM (active)
C=CC1CC2C=CC1C2 (stereo not given),Potency,[1],inactive
same,Potency,[2],inactive
same,Potency,[3],inactive
C[Si](C)(CCCN)O[Si](C)(C)CCCN,Potency,[1],25.2 µM (active)
same,Potency,[2],inactive
same,Potency,[3],2.52 µM (active)
NC(N)=NCCC[C@H](N)C(=O)O,"activity change, negative = inhibition",[1],1.33% [at 10.5 µM]
same,"activity change, negative = inhibition",[2],5.88% [at 6.97 µM]
same,"activity change, negative = inhibition",[3],0.752% [at 10.5 µM]
Cc1ccc(C(=O)Oc2ccc(C(O)CNC(C)(C)C)cc2OC(=O)c2ccc(C)cc2)cc1 (stereo not given),Potency,[1],inactive
same,Potency,[2],6.74 µM (active)
CCCCCCCCCCCCCCOS(=O)(=O)O,Potency,[1],inactive
same,Potency,[2],inactive
same,Potency,[3],inactive
c1ccc(-c2ccccn2)nc1,Potency,[1],71 µM (active)
same,Potency,[2],inactive
same,Potency,[3],inactive
Nc1cccc(S(=O)(=O)c2cccc(N)c2)c1,Potency,[1],inactive
same,Potency,[2],inactive
same,Potency,[3],10 µM (active)
C=C(C)C(=O)OCCOCC,Potency,[1],40.1 µM (active)
same,Potency,[2],inactive
same,Potency,[3],inactive
CCCCCCCCCCCC(=O)OC[C@@H](O)[C@H]1OC[C@H](OCCO)[C@H]1OCCO,Potency,[1],inactive
same,Potency,[2],inactive
same,Potency,[3],17.4 µM (active)
CCn1cc(C(=O)O)c(=O)c2cnc(N3CCNCC3)nc21,Potency,[1],inactive
same,Potency,[2],inactive
same,Potency,[3],inactive
O=C(O)CC(=O)C(=O)O,Potency,[2],inactive
O=[N+]([O-])c1ccc2[nH]ncc2c1,Potency,[1],31.7 µM (active)
same,Potency,[2],inactive
same,Potency,[3],inactive
C[C@H](CCC(=O)O)[C@H]1CC[C@H]2[C@@H]3CC[C@@H]4C[C@H](O)CC[C@]4(C)[C@H]3C[C@H](O)[C@]12C,Potency,[2],inactive
CCOc1ccc(O)cc1,Potency,[2],inactive
C/C(=C(\CCOP(=O)(O)O)SC(=O)c1ccccc1)N(C=O)Cc1cnc(C)nc1N,"activity change, negative = inhibition",[2],1.89% [at 6.97 µM]
C[C@@H]1C[C@H]2O[C@@]3(O[C@@H]2C(C)(C)O)[C@H](O)[C@@]2(C)[C@@H]4CC[C@H]5C(C)(C)[C@@H](O[C@@H]6OC[C@@H](O)[C@H](O)[C@H]6O)CC[C@@]56C[C@@]46CC[C@]2(C)[C@@H]13,Potency,[2],inactive
CCC(C)c1cc(C(C)(C)C)c(O)c(C(C)(C)C)c1 (stereo not given),Potency,[1],62.1 µM (active)
same,Potency,[3],19.6 µM (active)
COc1ccc(C(=O)Nc2nc3ccccc3c(NCc3ccccc3)c2C#N)cc1,Potency,[1],15.9 µM (active)
same,Potency,[3],4.48 µM (active)
C=CC(=O)OCCOc1ccccc1,Potency,[2],inactive
COC(=O)c1ccc(I)cc1S(=O)(=O)NC(=O)Nc1nc(C)nc(OC)n1,Potency,[2],inactive
same,Potency,[3],inactive
CC(=O)c1ccc2c(c1)N(CCCN1CCC(CCO)CC1)c1ccccc1S2,Potency,[2],3.01 µM (active)
CCc1cc(C2=C(C(=O)O)N(c3ccccc3C(F)(F)F)S(=O)(=O)c3ccccc32)cc2c1OCO2,Potency,[1],inactive
same,Potency,[2],inactive
same,Potency,[3],2.79 µM (active)
CN(C)CCN(Cc1ccc(Cl)cc1)c1ccccn1,Potency,[2],2.39 µM (active)
same,Potency,[3],inactive
CCCCCCCCCCCCCCCCCCOS(=O)(=O)O,Potency,[2],inactive
same,Potency,[3],inactive
CO[C@@H]1[C@H](OC(=O)/C=C/C=C/C=C/C=C/C(=O)O)CC[C@]2(CO2)[C@H]1[C@@]1(C)O[C@@H]1CC=C(C)C,Potency,[2],inactive
CCCCO,Potency,[2],inactive
O=C(c1ccc(F)cc1)C1CCN(CCn2c(=S)[nH]c3ccccc3c2=O)CC1,Potency,[2],0.601 µM (active)
CC1=CC[C@H](C(C)C)C=C1,Potency,[2],inactive
same,Potency,[3],28.3 µM (active)
CCOC(=O)COC(=O)c1cc(Oc2ccc(C(F)(F)F)cc2Cl)ccc1[N+](=O)[O-],Potency,[1],22.4 µM (active)
same,Potency,[3],inactive
Cc1cc(N)c2cc(NC(=O)Nc3ccc4nc(C)cc(N)c4c3)ccc2n1,Potency,[2],inactive
CC[N+]1(CC)CCC(=C(c2ccccc2)c2ccccc2)C1C (stereo not given),Potency,[1],inactive
same,Potency,[3],inactive
Cc1cc(C(=O)O)ccc1[N+](=O)[O-],Potency,[1],40 µM (active)
same,Potency,[2],inactive
same,Potency,[3],inactive
CN(C)CCOC(c1ccccc1)c1ccc(Br)cc1 (stereo not given),Potency,[1],17.4 µM (active)
same,Potency,[2],3.38 µM (active)
same,Potency,[3],inactive
CNCCCCOc1ccccc1Cc1ccccc1,Potency,[2],3.38 µM (active)
O=C1OC(=O)C2C3C=CC(C3)C12 (stereo not given),Potency,[1],inactive
same,Potency,[2],inactive
same,Potency,[3],inactive
CCCCCCCCCCCc1ccccc1,Potency,[1],inactive
same,Potency,[3],inactive
NCC(=O)O,"activity change, negative = inhibition",[2],0.344% [at 15.8 µM]
Nc1cc(C(=O)O)c(O)c(S(=O)(=O)O)c1,Potency,[2],inactive
same,Potency,[3],inactive
CN(Cc1ccc(C(C)(C)C)cc1)Cc1cccc2ccccc12,Potency,[2],19 µM (active)
same,Potency,[3],inactive
O=C(O)C(S)C(S)C(=O)O (stereo not given),Potency,[1],inactive
same,Potency,[2],inactive
same,Potency,[3],inactive
CC(=O)[O][Al],Potency,[2],inactive
CN(C)CCCN1c2ccccc2Sc2ccccc21,Potency,[2],9.52 µM (active)
Nc1ccc([N+](=O)[O-])c(C(F)(F)F)c1,Potency,[1],11 µM (active)
same,Potency,[2],inactive
same,Potency,[3],inactive
CCCCc1ncc(/C=C(\Cc2cccs2)C(=O)O)n1Cc1ccc(C(=O)O)cc1,Potency,[2],inactive
Cc1ccc(N=Nc2c(O)c(C(=O)O)cc3ccccc23)c(S(=O)(=O)O)c1,Potency,[1],inactive
same,Potency,[2],inactive
same,Potency,[3],inactive
CC(C)O.CC(C)O.CCOC(=O)/C=C(\C)O.CCOC(=O)/C=C(\C)O.[Ti],Potency,[2],inactive
CCC(C)O (stereo not given),Potency,[2],inactive
COc1ccc(-c2nc3ccc(C4=NNC(=O)CC4C)cc3[nH]2)cc1 (stereo not given),Potency,[1],3.63 µM (active)
same,Potency,[2],inactive
same,Potency,[3],inactive
COC(C)(C)CCO,Potency,[1],inactive
same,Potency,[2],inactive
same,Potency,[3],inactive
